Measured values from PubChem BioAssay AID2685 (National Center for Advancing Translational Sciences (NCATS), 2010).
The campaign covered roughly 320,000 compounds. About 2,100 (0.66%) were called active. Not shown: some 53% with an inconclusive outcome. Calls follow the shape of the dose curve; as a rule, active = well fitted inhibition curve with a large enough effect in the signal ratio, with a control signal flat (not every such curve was filed as active); inconclusive = small, poorly fitted or top-dose-only effect, or effect the other way, or a change in a side signal; inactive = flat fitted curve, though single readings scatter; the % refers to the signal ratio. The entries come from a sample that favours actives as a whole.

Experiment: qHTS Assay for Lipid Storage Modulators in Drosophila S3 Cells;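 as to cell number change: cells counted by Cell Tracker Red CMTPX staining in the red channel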; as to lipid storage change, negative = inhibition: % is scaled to controls: 0 for no effect and ±100 for the full control effect
Conditions: BODIPY lipid droplet fluorescence, 18-24 h, cells fed with added oleic acid; cell number change: measured here: cell count max response; series mostly up to 46.1 µM; lipid storage change, negative = inhibition: at the top concentration
Source text: NIH Molecular Libraries Probe Production Centers Network [MLPCN] NIH Chemical Genomics Center [NCGC] MLPCN Grant: 1 R03 MH085686-01 Assay Submitter (PI): Beller, Mathias; Max-Planck-Institut fur Biophysikalische Chemie NCGC Assay Overview: Storing lipids as a reservoir for energy or the anabolism of elementary metabolites is a common feature of probably all cells and is conserved from bacteria to humans. The universal cellular lipid storage organelle is the so-called lipid storage droplet (LD). Although ubiquitous, LDs share a simple structure composed of a hydrophobic core that harbors the storage lipids, which is shielded by a droplet-specific phospholipid monolayer to which proteins are attached. The current model of LD biogenesis involves an incorporation of the lipid core into the membrane leaflets of the endoplasmic reticulum (ER) followed by a subsequent budding-like maturation of a LD, which ultimately pinches off. Once released, LD volume can increase by localized lipogenesis or fusion of existing droplet. Storage lipids are re-mobilized enzymatically by lipase activity. Lipase regulation in the adipocyte is heavily studied and involves multiple components including catecholamine signaling, the LD-associated proteins Perilipin and comparative gene identification (CGI-58) and at least two lipases named hormone sensitive lipase (HSL) and adipocyte triglyceride lipase (ATGL). LD regulation outside of the adipocyte is poorly understood and only few components are known. However, there is an urgent need to learn more about ectopic fat depots as mislocalized storage of lipids, for example in the liver or muscle, is an eminent health problem associated with insulin resistance or the metabolic syndrome. We developed a laser-scanning cytometer assay to enable 1,536-well screening and combined the results of the small molecules screen with an RNAi database based on lipid storage.
Triacsin C (Sigma-Aldrich T-4540), an inhibitor of long-chain fatty acyl CoA synthetase that blocks synthesis of triglycerides, was used as a positive control for lipid under-storage. A total of 23 nL of compound solution of different concentrations were transferred to the assay plates using a Kalypsys pin tool equipped with a 1,536-pin array containing 10-nL slotted pins (FP1S10, 0.457-mm diameter, 50.8 mm long; V&P Scientific). One microliter of oleic acid (400 uM) was added, and the plate was lidded with stainless steel rubber gasket lined lids containing pinholes. […] Fluorescence was detected by excitation of the fluorophores with a 488-nm laser on an Acumen Explorer (TTP Lab Tech). The total intensity in channel 2 (500-530 nm) reflected lipid droplet accumulation. Cells were detected using channel 3 (575-640 nm) with 5-um width and 100-um depth filters. The ratio of the number of objects in PMT channel 2 over the number of objects in PMT channel 3 was also calculated. Percent activity was computed relative to an internal control (100% inhibited lipid droplet deposition due to the presence of 20 uM Triacsin C), which was added to 32 wells/plate.
Potency is read from the fitted curve at half-maximal effect.

Which “lipid storage change, negative = inhibition” value does the source give for `O=C(CN1CCN(S(=O)(=O)c2ccccc2)CC1)Nc1ccc(Cl)c([N+](=O)[O-])c1` here?
The value was -3.05% (inactive).

What about the cell number change of the same compound?
Its cell number change is 22%.

With `COc1ccc(-c2cc(CNC(C)=O)on2)cc1` as the compound, how does the “lipid storage change, negative = inhibition” value read?
The value was 10.5% (inactive).

What about the cell number change of the same compound?
The cell number change was 0.804%.

Which Potency does the source give for `COCCNC(=O)CN(Cc1ccc(Cl)cc1)S(C)(=O)=O` here?
The Potency was 23.1 µM (active).

And the cell number change?
Its cell number change is -6.66%.

Which “outcome” value does the source give for `CCN1CCN(c2nc3sc4c(c3c(=O)n2-c2ccc(OC)cc2)CCCCC4)CC1` here?
Its value is “inactive”.

What about the cell number change of the same compound?
Its cell number change is -9.24%.

For `C=C1CCC[C@]2(C)C[C@H]3OC(=O)C(CN4CC(C)OC(C)C4)[C@H]3C[C@@H]12` (stereo partly drawn), which “lipid storage change, negative = inhibition” value is on record?
The value was 1.66% (inactive).

And the cell number change?
The cell number change was 8.39%.

With `COc1ccc(NC(=O)Cc2ccccc2)cc1` as the compound, how does the “lipid storage change, negative = inhibition” value read?
The value was 6.27% (inactive).

What about the cell number change of the same compound?
Its cell number change is -1.56%.

With `O=C(c1ccc(F)cc1)C1CCN(C(=O)Nc2ccc(F)cc2F)CC1` as the compound, how does the “lipid storage change, negative = inhibition” value read?
The value was 12.9% (inactive).

And the cell number change?
The cell number change was 14.5%.

With `COc1cccc(/C=N/n2nnnc2N)c1O` as the compound, how does the “outcome” value read?
The value was “inactive”.

And the cell number change?
The cell number change was 2.87%.

Which “lipid storage change, negative = inhibition” value does the source give for `O=c1c(Cl)c(N2CCNCC2)cnn1C12CC3CC(CC(C3)C1)C2` here?
Its value is 1.07% (inactive).

What about the cell number change of the same compound?
Its cell number change is 5.13%.

For `COc1cc(C(=O)NCCC2=CCCCC2)ccc1OC1CCN(C(C)=O)CC1`, which “lipid storage change, negative = inhibition” value is on record?
Its value is -13.8% (inactive).

What about the cell number change of the same compound?
The cell number change was 8.8%.

Which results are given for `Cc1cc(C)n(CC(=O)NC2CCCc3c2cnn3-c2ccccc2F)n1` (stereo not drawn)?
lipid storage change, negative = inhibition: 1.73% (inactive); cell number change: -1.7%

Which “outcome” value does the source give for `COCCCNCCCOc1ccc(C)cc1Br` here?
The value was “inactive”.

And the cell number change?
Its cell number change is -14.3%.

For `CCCNC(=O)COC(=O)c1ccc(N2CCCC2)c([N+](=O)[O-])c1`, which “lipid storage change, negative = inhibition” value is on record?
The value was -3.38% (inactive).

And the cell number change?
The cell number change was 10%.

What does the source list for `CCCCN1C(=O)NC(NC(=O)C2CC2)(C(F)(F)F)C1=O` (stereo not drawn)?
lipid storage change, negative = inhibition: 0.363% (inactive); cell number change: 15%

Which results are given for `COc1ccc(-c2nc(=S)[nH][nH]2)cc1`?
lipid storage change, negative = inhibition: 2.02% (inactive); cell number change: -14.6%

Which Potency does the source give for `Cc1ccc(NC(=O)Nc2cccc([N+](=O)[O-])c2)cc1F` here?
The Potency was 9.2 µM (active).

What about the cell number change of the same compound?
The cell number change was -9.68%.

What does the source list for `CCOc1ccc(-c2cc(N3C(=O)Nc4ccccc4N3O)on2)cc1`?
Potency: 23.1 µM (active); cell number change: 24.4%

Which results are given for `Cc1cc(C)nc(OC(C(=O)O)C(OCC(C)C)(c2ccccc2)c2ccccc2)n1` (stereo not drawn)?
Potency: 29.1 µM (active); cell number change: -23.5%

With `CC1CCc2nc(N)c(C#N)c(-c3cccn3C)c2C1` (stereo not drawn) as the compound, how does the “lipid storage change, negative = inhibition” value read?
The value was 12% (inactive).

What does the source list for `O=S(=O)(c1cccs1)N1CCC(Cc2ccccc2)CC1`?
outcome: inactive; cell number change: -12%

Which results are given for `CCCN1CCC(NC(=S)Nc2ccc(S(N)(=O)=O)cc2)CC1`?
lipid storage change, negative = inhibition: -2.97% (inactive); cell number change: -2.79%

What does the source list for `COC(=O)c1ccc(-c2noc(CN3C[C@H]4CC[C@H]3C4)n2)cc1`?
lipid storage change, negative = inhibition: 10.7% (inactive); cell number change: -0.0392%

Which “lipid storage change, negative = inhibition” value does the source give for `CC(=O)NNC(=O)CCn1c2c(c3ccccc31)CCCC2` here?
Its value is -7.9% (inactive).

And the cell number change?
Its cell number change is 1.32%.

With `CN1C(=O)/C(=C/c2cccc(Cl)c2)Sc2ccc(C(=O)N3CCCC3)cc21` as the compound, how does the “lipid storage change, negative = inhibition” value read?
The value was -2.44% (inactive).

Which results are given for `COc1ccc(-n2cccc2/C=C2\C(=N)N3N=C(c4ccco4)SC3=NC2=O)cc1`?
outcome: inactive; cell number change: -5.47%

For `Nn1cc(-c2ccccc2)nc1SCC(=O)NCC(F)(F)F`, which “lipid storage change, negative = inhibition” value is on record?
The value was 14.4% (inactive).

Which “lipid storage change, negative = inhibition” value does the source give for `COc1ccc(S(=O)(=O)N(CC(=O)NCCC(C)C)c2ccccc2)cc1OC` here?
Its value is -27.8% (inactive).

And the cell number change?
The cell number change was -21.6%.

With `CS(=O)(=O)Oc1ccc(/C=C2\C(=N)N3N=C(CC(=O)N4CCOCC4)SC3=NC2=O)cc1Cl` as the compound, how does the “outcome” value read?
The value was “inactive”.

And the cell number change?
The cell number change was 6.05%.

With `O=C(/C(=C/c1ccccc1)c1ccccc1)N1CCCCC1` as the compound, how does the “lipid storage change, negative = inhibition” value read?
Its value is -0.342% (inactive).

And the cell number change?
Its cell number change is -13.6%.

Which Potency does the source give for `COc1ccc(N2C(=O)C3CCCN3C2c2cccs2)cc1` (stereo not drawn) here?
Its Potency is 8.2 µM (active).

With `COc1ccc(/C=N/S(=O)(=O)c2ccc(C)cc2)cc1` as the compound, how does the “lipid storage change, negative = inhibition” value read?
Its value is -20.7% (inactive).

Which results are given for `O=C(NCc1ccco1)/C(=C/c1cccc(C(F)(F)F)c1)c1nc2ccccc2[nH]1`?
lipid storage change, negative = inhibition: 2.93% (inactive); cell number change: -4.5%

Which results are given for `Cc1cccc(-n2ncc3c(NCc4cccnc4)ncnc32)c1`?
lipid storage change, negative = inhibition: 0.0879% (inactive); cell number change: -21%

Which “outcome” value does the source give for `CCCNC(=O)Cn1c(=O)n(CC(=O)N2CCCCC2)c(=O)c2sccc21` here?
The value was “inactive”.

And the cell number change?
Its cell number change is -0.943%.

For `CCc1ccc(/C=C2\SC(=S)N(CCC(=O)NC3=NCCS3)C2=O)cc1`, which “lipid storage change, negative = inhibition” value is on record?
Its value is -19.7% (inactive).

With `Cc1ccccc1NC(=O)CN1CCN(C(=O)c2ccco2)CC1` as the compound, how does the “outcome” value read?
Its value is “inactive”.

What about the cell number change of the same compound?
Its cell number change is 25%.

With `CC(C)c1ccc(/C=C2\SC(=O)N(CC(=O)NC3CCS(=O)(=O)C3)C2=O)cc1` (stereo not drawn) as the compound, how does the Potency read?
Its Potency is 2.59 µM (active).

What about the cell number change of the same compound?
Its cell number change is -27.6%.

Which “lipid storage change, negative = inhibition” value does the source give for `COCC(C)NC(=O)C(C)N1c2cccc3cccc(c23)S1(=O)=O` (stereo not drawn) here?
The value was -19% (inactive).

And the cell number change?
The cell number change was 3.31%.

With `O=C(C1CCN(C2CCN(C/C=C/c3ccccc3)CC2)CC1)N1CCOCC1` as the compound, how does the “lipid storage change, negative = inhibition” value read?
The value was 0.713% (inactive).

And the cell number change?
The cell number change was 7.25%.

For `C=C1CCC[C@]2(C)C[C@H]3OC(=O)C(CN4CCOCC4)[C@H]3C[C@@H]12` (stereo partly drawn), which Potency is on record?
The Potency was 8.2 µM (active).

What about the cell number change of the same compound?
Its cell number change is -15.3%.

Which results are given for `O=C1Nc2ccccc2C1(O)Cc1ccncc1` (stereo not drawn)?
Potency: 13 µM (active); cell number change: 1.32%

Which “lipid storage change, negative = inhibition” value does the source give for `CCCn1c(-c2ccccc2)nc2c(=O)n(C)c(=O)[nH]c21` here?
The value was -1.42% (inactive).

What about the cell number change of the same compound?
Its cell number change is -15.6%.

What does the source list for `Cc1cc(C)cc(NC(=O)N2CCN(S(C)(=O)=O)CC2)c1`?
lipid storage change, negative = inhibition: 14.6% (inactive); cell number change: 5.38%

With `CC(C)(C)c1cc(N2CCOCC2)n2ncc(-c3ccccc3)c2n1` as the compound, how does the “lipid storage change, negative = inhibition” value read?
The value was 6.85% (inactive).

And the cell number change?
The cell number change was -9.44%.

For `Cn1c(CNC(=O)OC(C)(C)C)nnc1SCc1c(Cl)cccc1Cl`, which “lipid storage change, negative = inhibition” value is on record?
Its value is 6.49% (inactive).

And the cell number change?
The cell number change was -2.58%.

With `Cc1cc(C)nc(SCC(=O)Nn2cnnc2)n1` as the compound, how does the “lipid storage change, negative = inhibition” value read?
Its value is -6.33% (inactive).

What about the cell number change of the same compound?
The cell number change was -0.845%.

Which results are given for `O=C(Nc1ccc(S(=O)(=O)N2CCCCC2)cc1)C1CC1`?
lipid storage change, negative = inhibition: 11.8% (inactive); cell number change: 19.3%
